# Compounds with a hit are over-represented: about 2.7% of the library has one in this group of screens.
# KDM5B inhibitor: Primary screen for KDM5B Histone Demethylases FDH-coupled qHTS; Lysine-specific demethylase 5B (Homo sapiens), Q9UGL1; KDM5B demethylase, FDH-coupled NADH fluorescence (FDH is formaldehyde dehydrogenase); Potency, µM (doses to about 57.7 µM), hits mostly inhibitors; 2.6% of 220,000 active; active means well fitted inhibition curve with a large enough effect; inconclusive means small, poorly fitted or top-dose-only effect; inactive means no such curve, though single readings can be large or run the other way; further: potency means the concentration at half of the fitted maximal effect; 0% is about no effect; nearly all actives have a fitted effect of over 70% in size
#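 Inhibition is measured as reduced NADH fluorescence generation from FDH coupling to formaldehyde release. Truncated KDM5BΔAP at 200 nM final acts on H3K4me3 peptide (12.5 µM in substrate mix) in pH 7.5 HEPES buffer with Tween-20, 30 min, room temperature.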
# IP6K1 inhibitor: Primary qHTS assay for small molecule inhibitors of Inositol hexaphosphate kinase 1 (IP6K1) | activity change, % (series mostly up to about 58 µM) | IP6K1 kinase, ADP-Glo luminescence, 2 h; hits give low values | 0.81% of 140,000 active | Inositol hexakisphosphate kinase 1 (Homo sapiens), Q92551; in the data active means activity change below about -25%; further: on the % scale 0 is the no-effect control and ±100 the full control effect
# Target sequence (Q92551 whole entry, looked up): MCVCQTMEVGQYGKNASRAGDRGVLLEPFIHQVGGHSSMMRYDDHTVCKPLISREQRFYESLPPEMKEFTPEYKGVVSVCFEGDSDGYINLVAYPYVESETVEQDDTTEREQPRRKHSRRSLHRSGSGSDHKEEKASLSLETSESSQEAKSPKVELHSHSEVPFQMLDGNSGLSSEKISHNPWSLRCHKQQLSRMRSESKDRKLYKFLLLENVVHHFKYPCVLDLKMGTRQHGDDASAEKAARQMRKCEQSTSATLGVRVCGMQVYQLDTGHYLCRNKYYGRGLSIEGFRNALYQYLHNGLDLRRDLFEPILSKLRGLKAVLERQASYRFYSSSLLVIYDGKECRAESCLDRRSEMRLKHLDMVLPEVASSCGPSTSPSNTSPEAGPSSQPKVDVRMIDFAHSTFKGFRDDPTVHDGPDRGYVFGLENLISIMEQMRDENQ
#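 ADP-Glo luminescence measures ADP made by human IP6K1 during a 2 h RT reaction with ATP/IP6 (mix at 1.3 mM/130 uM); top library doses 57.5 and 19.1 uM final.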
# The depositor's hits bear a star; i = inactive; ? = inconclusive; . = not tested or not shown; ! = not active in a repeat; [ ] = remark or other dose.
SMILES,KDM5B inhibitor,IP6K1 inhibitor
COc1ccc(CNC(=O)Cn2nc(C)c3sc(-c4ccccc4)nc3c2=O)cc1,?,4
c1cc(-c2nnc([C@H]3CCN(CC4CCCCC4)C3)o2)ccn1,i,1
CS(=O)(=O)N1CCC(OC2CCN(C(=O)NCc3ccco3)CC2)CC1,i,12
COC[C@@H]1CN(c2cnccn2)C[C@H]1C(=O)NCCCn1cccn1,20µM*,14
COc1ccc(C(=O)N2CCC3(C2)C(=NC2CCCC2)NC(=O)N3c2cccnc2)cc1 (stereo unspecified),i,-10
COc1cc(OC)cc(-c2onc(C)c2C(=O)NCCC(c2ccccc2)c2ccccc2)c1,32µM*,-16
C#CCNC(=O)c1nc(-c2ccc(Cl)cc2)c2ccccn12,32µM*,11
O=C(Cc1ccc(C(F)(F)F)cc1)NC1CCN(Cc2ccc(-c3ccsc3)cc2)C1 (stereo unspecified),.,7
Cc1noc(C)c1Cn1c(=O)c2c(ncn2C2CCCC2)n(Cc2ccccc2)c1=O,i,.
Cc1ccc(C#N)c(NCc2cccnc2N2CCN(c3ccccn3)CC2)n1,28µM*,14
CCC(O)c1cc2n(n1)CCN(C(=O)c1nc(N)nc3c1CCCC3)C2 (stereo unspecified),28µM*,11
CC(C)(C)c1noc(CCC(=O)Nc2ccccn2)n1,i,.
CCOc1ccccc1C(=O)N1CCC(Oc2ncccc2C(=O)N2CCCCC2)C1 (stereo unspecified),i,2
COCCN1CCC(CNc2nccc(-c3ccccn3)n2)C1 (stereo unspecified),28µM*,47
O=C(Cc1ccc(Cl)cc1)N1CCN(c2ccccc2O)CC1,i,.
COc1cc2c(cc1OC)C(C[C@H]1CN(C(=O)C(C)(C)C)CC[C@H]1CC(=O)O)=NCC2,i,5
Cc1ccc(Cn2cc(-c3ccncc3)cc2C(=O)N(C)Cc2ccccc2)cc1,22µM*,-6
Fc1ccc(CNCc2cccnc2N2CCN(c3ccccn3)CC2)cc1F,?,-6
O=C(Nc1ccccc1)c1c[nH]c2ccc(F)cc2c1=O,i,.
Cc1nc2nc(CC(=O)Nc3ccccc3)nn2c(C)c1Cc1ccc(Cl)cc1,i,.
COc1cccc(NC(=O)NC[C@@H]2C=C(C)[C@H](CC(=O)N3CCOCC3)C[C@H]2C(C)C)c1,i,-15
CN(C)C[C@@H]1CN(c2ncccn2)C[C@H]1NC(=O)Cc1ccsc1,22µM*,0
C#CCNC(=O)C[C@@H]1CCN(C(=O)Nc2cccc(C(=O)OCC)c2)C[C@@H]1CC,16µM*,-1
Cc1noc(-c2cccc(F)c2)c1C(=O)NCCCc1ccccc1,i,13
Cn1ccc2c(C(=O)NCCC(N)=O)nc(-c3cccc(CO)c3)cc21,i,-2
SMILES,KDM5B inhibitor,IP6K1 inhibitor
COc1ccccc1-c1nc(-c2cccc(NC(=O)Nc3ccc(F)cc3)c2)no1,i,.
O=C(COC(=O)c1cccc(S(=O)(=O)NCc2ccco2)c1)c1ccccc1,i,.
O=C(Nc1ccc2oc(-c3cccc(F)c3)nc2c1)c1ccc2ccccc2c1,i[11.5 µM],14
CCOC(=O)c1c(NC(=O)/C(C#N)=C/c2ccc(OC)cc2)sc2c1CCC2,i,17
O=c1[nH]c2ccc(-c3csc(Nc4ccccc4)n3)cc2o1,i,.
COCCCNC(=O)c1ccc2nccn2c1,.,5
CCc1cnc(C)nc1N1CCC2(CC1)CC(c1ccccc1)C(=O)N2C (stereo unspecified),i,-12
Cc1noc(C)c1-c1cc2cc(CN(C)C)oc2c(Nc2cccc([S+](C)(=O)[O-])c2)n1,32µM*,-4
O=C1CC2(CCN(Cc3ccc(F)cc3)CC2)Oc2ccccc21,28µM*,15
COc1ccc(F)cc1Nc1cnc2ccc(N(C)Cc3cccnc3)nn12,32µM*,-21
CC(NCc1cccc(C#N)c1)c1ccc(Cl)c(Cl)c1 (stereo unspecified),i,.
COc1ccc(F)cc1-c1ccc(CN2CCCCC2C(=O)NCCCc2ccccc2)cc1 (stereo unspecified),.,24
CCOc1cc(C=O)c(Cl)cc1OC,i,.
COc1ccc(-c2noc([C@@H]3CCCN3C(=O)Cc3ccccc3Cl)n2)cc1OC,28µM*,0
COc1ccc(-c2ccc3nnc(CNC(=O)c4ccc(C)c(C)c4)n3n2)cc1,25µM*,15
Cc1nc(CNC(=O)c2ccc3oc(-c4cccc(F)c4)nc3c2)cs1,20µM*,14
COc1cccc(-c2cc(C(=O)NC3CCCCC3)c3cnn(C)c3n2)c1,.,11
Clc1ccc(N/N=C/c2cccc3ccccc23)cc1Cl,i,.
COc1cc(CNc2ncn[nH]2)ccc1OCc1ccccc1,i,.
O=C(NCC1(COc2cccnc2)C[C@@H](O)[C@@H](O)C1)c1nc2ccccc2[nH]1 (stereo partly specified),?,-1
CC(C)c1noc(-c2cn(C3CCN(C(=O)c4cccc5[nH]ccc45)C3)nn2)n1 (stereo unspecified),22µM*,-6
Cc1ccc(-c2nnc3ccc(NCCc4ccccc4)nn23)nc1,?,-14
COc1ccccc1Nc1ccnc(N2CCC(NC(=O)c3ccc(C)cc3)CC2)n1,.,-5
COc1ccccc1N(CCC#N)C(=O)CSc1ncnc2sc3c(c12)CCC3,i,.
Fc1ccc(CSc2nnc(-c3cccnc3)o2)cc1Br,i,.
SMILES,KDM5B inhibitor,IP6K1 inhibitor
O=C(c1cncs1)N1CCc2c(cc(-c3cccc(F)c3)c(=O)n2CCN2CCCCC2)C1,28µM*,16
COc1ccc(-c2ccnc3nc(CC(C)C)nn23)cc1,i,-4
COc1ccc(CN2CCc3nc(C(=O)Nc4ccccc4)oc3CC2)cc1,?,8
CCOC(=O)c1c(NC(=O)COc2ccc(F)cc2)sc2c1CCC(C)C2 (stereo unspecified),i,26
O=C(NCc1ccc(Cl)cc1)c1c[nH]c2ncccc12,i,-7
CCOc1nccn2c(-c3ccc(CN4CCNC(=O)C4)cc3)cnc12,35µM*,-12
CCOc1cccc2cc(C(=O)NCCOC)c(=O)oc12,i,.
CCCN1CCc2[nH]cnc2C12CCN(C(=O)c1cnn3ccccc13)CC2,25µM*,5
CCN(CC)S(=O)(=O)c1ccc(-c2nc(C#N)c(NCc3cccnc3)o2)cc1,i,.
COc1ccc(-c2nccn3cc(C(=O)Nc4ccc(OC)c(OC)c4)nc23)cc1,i,0
CCN1CCN(CCNC(=O)c2nnn3cc(-c4ccccc4)[nH]c(=O)c23)CC1,28µM*,-14
O=C(Cn1nnc(-c2ccccc2Cl)n1)N1CCC(c2nc3ccccc3s2)CC1,i,.
COc1cccc(-c2cc3c(=O)n(CCNC(=O)c4ccc(OC)c(F)c4)ccn3n2)c1,20µM*,-7
O=C(COc1ccccc1)N1CC2CC(C1)[C@H]1CCCC(=O)N1C2 (stereo partly specified),i,20
CCc1nc2c(c(-c3ccc(O)cc3)n1)CCN(C(=O)c1cccc(Cl)c1)CC2,.,12
CCOc1nccnc1NC1CCN(C(=O)c2ccc(C)s2)CC1,28µM*,-8
O=C(c1ccncc1)N1CCC2(CC1)CC(c1cccc(C(F)(F)F)c1)=NO2,.,10

# Source: PubChem (National Center for Advancing Translational Sciences (NCATS))
